# Source: PubChem (National Center for Advancing Translational Sciences (NCATS))
# Methyltransferases = Primary Screen for Target Class Profiling of Small Molecule Inhibitors of Methyltransferases; purified enzyme, MTase-Glo SAH luminescence; stronger effect = lower value; calls only at 40 µM; 25,000 tested, 3.9% active; call rule not given here
#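 Each enzyme was assayed with SAM and its substrate. SAH formation detected by MTase-Glo luminescence; single-point 40 uM screen[…].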
# MTase-Glo counter = inhibits MTase-Glo coupling enzymes without methyltransferase; shares compounds with Methyltransferases; MTase-Glo coupled enzymes, SAH conversion luminescence, no MTase; Potency, µM (doses to about 57.3 µM), actives largely listed as inhibitors; 180 tested, 6% active; active means well fitted inhibition curve with a large enough effect
# Calls only; i = inactive; + = active, no number. Shown is part of a subset that was picked to be rich in hits.
SMILES,Methyltransferases,others
Cc1cccc(NC(=O)Cn2c(=O)oc3cc(S(=O)(=O)NCc4ccccc4)ccc32)c1,i,
CC1(C(=O)NC2CCCCC2)Cn2c(cc3ccccc32)C(=O)N1Cc1cccc(Cl)c1 (configuration not stated),i,
CCN1CCC[C@H]1CNC(=O)c1c(O)c(Cl)cc(Cl)c1OC,i,
CN(C)c1ccc(CN2C(=O)c3nc4ccccc4n3CC2(C)C(=O)NCc2ccccc2)cc1 (configuration not stated),i,
CC1CCN(CCCNC(=O)C2CCc3sc(C(=O)N4CCCC4)cc3C2)CC1 (configuration not stated),+,MTase-Glo counter=i
COCCCN1C(=O)c2cc3ccccc3n2CC1(C)C(=O)NC1CCCCC1 (configuration not stated),i,
COc1ccc(-c2cc3n(n2)CC(C)(C(=O)NC2CCCCC2)N(C2CCCCCC2)C3=O)cc1 (configuration not stated),i,
CC1CC(C)CN(C(=O)Cn2c(=O)oc3cc(S(=O)(=O)NC4CCCC4)ccc32)C1 (configuration not stated),i,
COc1cccc(CNC(=O)N2Cc3c(sc4c3CCCC4)-n3cccc3C2c2ccccc2)c1 (configuration not stated),i,
COc1ccc(OC)c(CN2C(=O)c3nc4ccccc4n3CC2(C)C(=O)NCc2ccccc2)c1 (configuration not stated),i,
CCCN1C(=O)c2c(C(=O)NCc3ccc(OC)cc3)ncn2CC1(C)C(=O)NCc1ccc(C)cc1 (configuration not stated),i,
O=C(CCc1nnc2n(CCc3ccccc3)c(=O)c3ccccc3n12)NCCCN1CCOCC1,i,
CC(=O)Nc1cc(-c2cc(C(=O)NCc3cccnc3)c3c(c2)N(C)CCO3)ccn1,+,MTase-Glo counter=i
Cc1cc2c(cc3n2CC(C)(C(=O)NC2CCCCC2)N(CCc2ccccc2)C3=O)o1 (configuration not stated),i,
O=C(Cc1ccsc1)Nc1ccc2c(N3CCCC3)ncnc2c1,+,MTase-Glo counter=i
Cc1nn(C(=O)CCC(=O)N2CCC(Cc3nncn3CC3CC3)CC2)c2ccccc12,+,MTase-Glo counter=i
Cn1c(C(=O)NCCN2CCCCC2)cc2c1CCN(Cc1cccc(F)c1)C2,+,MTase-Glo counter=i
CN1C(=O)c2cc(C(=O)NCCN3CCOCC3)nn2CC1(C)C(=O)NCc1ccc(F)cc1 (configuration not stated),i,
O=C(Nc1ccncc1)c1cc([N+](=O)[O-])ccc1Cl,i,
COC(=O)c1ncn2c1C(=O)N(c1cccc(SC)c1)C(C)(C(=O)NC1CCCCC1)C2 (configuration not stated),i,
Cn1c(=O)n(C)c2cc(S(=O)(=O)N3CCN(c4ccccn4)CC3)ccc21,i,
COc1ccc(OC)c(S(=O)(=O)N2CCC3(CC2)CC(CC(=O)N2CCCC2)CCO3)c1 (configuration not stated),i,
CC(C)CCn1c(=O)c2ccccc2n2c(=O)n(Cc3ccccc3Cl)nc12,i,
COc1ccc(OC)c(CCN2C(=O)c3cc4ccccc4n3CC2(C)C(=O)NCc2ccccc2)c1 (configuration not stated),i,
COc1ccccc1CN1C(=O)c2nc3ccccc3n2CC1(C)C(=O)NC1CCCC1 (configuration not stated),i,
SMILES,Methyltransferases,others
O=C(c1ccc(C(F)(F)F)cc1)N1CCCC(C(=O)N2CCC(c3nc4ccncc4[nH]3)CC2)C1 (configuration not stated),+,MTase-Glo counter=i
Cn1ccc2c(C(=O)NCCc3cnc[nH]3)nc(-c3ccc(N4CCOCC4)cc3)cc21,+,MTase-Glo counter=i
O=c1[nH]c2ccc(S(=O)(=O)N3CCc4ccccc4C3)cc2[nH]1,i,
CC(C)NC(=O)c1ccc2c(=O)n(Cc3ccccc3)c3nn(Cc4ccc(Cl)cc4)c(=O)n3c2c1,i,
CCOC(=O)c1cc2n(n1)CC(C)(C(=O)NCCC(C)C)N(Cc1ccc3c(c1)OCO3)C2=O (configuration not stated),i,
O=C(c1cc(-c2ccccc2)n[nH]1)N1CCc2c(nc(-c3ccccc3)[nH]c2=O)C1,+,MTase-Glo counter=i
CCC(=O)N1CCN(c2ccc(-n3c(=O)ccc4cnc5ccc(-c6cnc7ccccc7c6)cc5c43)cc2C(F)(F)F)CC1,i,
CC1(C(=O)NC2CCCCCCC2)Cc2ccccc2C(=O)N1Cc1ccco1 (configuration not stated),i,
COc1ccc(CN2C(=O)c3cc4ccccc4n3CC2(C)C(=O)NC2CCCCCC2)cc1 (configuration not stated),i,
CCCCN1C(=O)c2cc(C(=O)Nc3ccc(OCC)cc3)nn2CC1(C)C(=O)NC1CCCC1 (configuration not stated),i,
CCCCOc1ccccc1-c1cc2n(n1)CC(C)(C(=O)NC1CCCCCC1)N(CCOC)C2=O (configuration not stated),i,
COc1ccc(CCNC(=O)CCc2nnc3n(Cc4ccccc4)c(=O)c4ccccc4n23)cc1OC,i,
Cc1ccc(Nc2ccn3c(=O)n(CC(=O)Nc4ccc(C)c(F)c4)nc3n2)cc1,i,
Cc1noc(C)c1-c1cc(-c2ccc(CN(C)C)cc2)cn2cncc12,+,MTase-Glo counter=i
COC(=O)c1cc2n(n1)CC(C)(C(=O)NC1CCCCC1)N(c1ccccc1C)C2=O (configuration not stated),i,
COc1cccc2c1OCCCN(Cc1cn(-c3ccccc3)nn1)C2,i,
Cc1noc(C)c1-c1cc2c(cc(C)n2CCN(C)C)c(Nc2ccncn2)n1,+,MTase-Glo counter=i
Cc1ccc2c(cnn2C(=O)CCC(=O)N2CCN(C)CC2)c1,i,
COc1cccc2c1OCCCN(c1cc(C3CC(O)C3)nc(N)n1)C2 (configuration not stated),+,MTase-Glo counter=i
O=C(CCCCCCC(=O)Nc1ccccc1)NO,i,
COCCCNC(=O)c1cnc2n[nH]c(-c3ccccc3)c2n1,+,MTase-Glo counter=i
CC(C)CCNC(=O)CCc1nnc2n(Cc3ccc(F)cc3)c(=O)c3ccccc3n12,i,
COc1ccccc1CCNC(=O)c1cc2n(n1)CC(C)(C(=O)NC1CCCCCC1)N(C)C2=O (configuration not stated),i,
Cc1ccc(CCNC(=O)c2ncn3c2C(=O)N(C2CC2)C(C)(C(=O)NCc2ccc(F)cc2)C3)cc1 (configuration not stated),i,
Cc1ccccc1CNC(=O)C1(C)Cc2ccccc2C(=O)N1Cc1cccc(Cl)c1 (configuration not stated),i,
SMILES,Methyltransferases,others
COc1ccc(CNC(=O)CCc2nnc3n(CCc4ccccc4)c(=O)c4ccccc4n23)cc1,i,
COCCCNC(=O)C1(C)Cn2nc(-c3ccccc3)cc2C(=O)N1c1cc(OC)cc(OC)c1 (configuration not stated),i,
COc1ccc2cc3n(c2c1)CC(C)(C(=O)NC1CCCCC1)N(Cc1ccccn1)C3=O (configuration not stated),i,
CC(C)NC(=O)c1ccc2c(=O)n(Cc3ccccc3)c3nnc(SCc4ccc(F)cc4)n3c2c1,i,
Cn1cc(-c2ccc3ncc(Cc4ccc5ncccc5c4)n3n2)cn1,i,
CC1(C(=O)NC2CCCCCCC2)Cn2c(ccc2-c2ccco2)C(=O)N1CCc1ccccc1 (configuration not stated),i,
CN1C(=O)c2cc(C(=O)NCc3ccco3)nn2CC1(C)C(=O)NC1CCCC1 (configuration not stated),i,
